Tests used:
Experiment in all cases: DAPPL (digital affinity profiling via proximity ligation, sequencing); 10 mM Tris-HCl pH 7.5, 50 mM NaCl, 1 mM DTT, 4% glycerol, room temperature, 30 min; GST-TFs on glutathione beads, 16-mer random dsDNA library, 0.1% formaldehyde crosslink after washing; high values mean tight binding
[1] = target: T1, FLI1 (Homo sapiens, UniProt Q01543 1-452); conditions: protein: recombinant; tags: N-terminal GST; dsDNA, one strand shown
T1 sequence: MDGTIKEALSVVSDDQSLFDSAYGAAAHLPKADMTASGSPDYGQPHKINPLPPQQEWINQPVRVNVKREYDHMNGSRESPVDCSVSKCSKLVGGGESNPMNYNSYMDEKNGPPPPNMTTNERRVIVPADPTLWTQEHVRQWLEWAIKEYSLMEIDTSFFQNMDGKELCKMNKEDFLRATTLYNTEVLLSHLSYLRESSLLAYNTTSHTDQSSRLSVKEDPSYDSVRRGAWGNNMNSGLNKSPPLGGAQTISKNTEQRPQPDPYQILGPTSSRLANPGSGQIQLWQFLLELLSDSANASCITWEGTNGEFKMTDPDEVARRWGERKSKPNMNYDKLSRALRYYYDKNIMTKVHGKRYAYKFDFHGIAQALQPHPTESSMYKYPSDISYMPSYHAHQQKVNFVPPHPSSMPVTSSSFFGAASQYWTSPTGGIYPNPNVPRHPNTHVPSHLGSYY
Outline: (§1)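 Yeast served to express human transcription factors as GST fusions, which were then captured on glutathione beads and labelled with DNA barcodes. Pooled with a tag-only sample, they were incubated with 200 nmole of a 16-mer random double-stranded DNA library for 30 min at room temperature in Tris/NaCl/DTT/glycerol buffer, washed, crosslinked with 0.1% formaldehyde, ligated by proximity, amplified by PCR and sequenced. Dividing each hexamer's read frequency for a factor by its frequency for the tag-only sample gives the binding signal.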

[2] = target: T2, ELK1 (Homo sapiens, UniProt P19419 1-428); conditions: protein: recombinant; tags: N-terminal GST; dsDNA, one strand shown
T2 sequence: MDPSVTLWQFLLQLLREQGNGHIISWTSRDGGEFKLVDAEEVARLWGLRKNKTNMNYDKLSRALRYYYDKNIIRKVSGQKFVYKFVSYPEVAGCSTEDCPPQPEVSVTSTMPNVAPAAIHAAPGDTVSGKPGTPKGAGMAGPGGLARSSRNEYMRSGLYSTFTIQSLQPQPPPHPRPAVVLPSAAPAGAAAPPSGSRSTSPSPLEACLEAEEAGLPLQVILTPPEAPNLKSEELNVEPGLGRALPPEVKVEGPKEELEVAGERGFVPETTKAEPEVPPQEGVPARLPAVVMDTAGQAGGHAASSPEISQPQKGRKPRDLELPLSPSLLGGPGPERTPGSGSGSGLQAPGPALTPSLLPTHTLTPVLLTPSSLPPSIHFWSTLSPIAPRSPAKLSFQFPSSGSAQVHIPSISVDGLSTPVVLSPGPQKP
Outline: as §1

[3] = target: T3, GABPA (Homo sapiens, UniProt Q06546 1-454); conditions: protein: recombinant; tags: N-terminal GST; dsDNA, one strand shown
T3 sequence: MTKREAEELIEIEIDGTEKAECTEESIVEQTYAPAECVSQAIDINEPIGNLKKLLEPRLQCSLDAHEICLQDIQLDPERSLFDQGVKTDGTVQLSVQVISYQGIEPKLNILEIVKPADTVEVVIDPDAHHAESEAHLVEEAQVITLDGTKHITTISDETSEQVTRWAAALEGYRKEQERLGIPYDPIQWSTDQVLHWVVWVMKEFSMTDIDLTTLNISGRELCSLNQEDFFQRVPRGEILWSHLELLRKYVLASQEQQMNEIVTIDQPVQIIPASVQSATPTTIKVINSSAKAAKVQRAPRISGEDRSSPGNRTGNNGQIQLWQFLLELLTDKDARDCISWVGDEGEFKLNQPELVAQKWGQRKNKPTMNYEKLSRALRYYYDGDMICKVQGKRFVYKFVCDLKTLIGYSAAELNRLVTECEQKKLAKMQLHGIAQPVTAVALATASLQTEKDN
Outline: as §1

[4] = target: T4, ERG (Homo sapiens, UniProt P11308 1-479); conditions: protein: recombinant; tags: N-terminal GST; dsDNA, one strand shown
T4 sequence: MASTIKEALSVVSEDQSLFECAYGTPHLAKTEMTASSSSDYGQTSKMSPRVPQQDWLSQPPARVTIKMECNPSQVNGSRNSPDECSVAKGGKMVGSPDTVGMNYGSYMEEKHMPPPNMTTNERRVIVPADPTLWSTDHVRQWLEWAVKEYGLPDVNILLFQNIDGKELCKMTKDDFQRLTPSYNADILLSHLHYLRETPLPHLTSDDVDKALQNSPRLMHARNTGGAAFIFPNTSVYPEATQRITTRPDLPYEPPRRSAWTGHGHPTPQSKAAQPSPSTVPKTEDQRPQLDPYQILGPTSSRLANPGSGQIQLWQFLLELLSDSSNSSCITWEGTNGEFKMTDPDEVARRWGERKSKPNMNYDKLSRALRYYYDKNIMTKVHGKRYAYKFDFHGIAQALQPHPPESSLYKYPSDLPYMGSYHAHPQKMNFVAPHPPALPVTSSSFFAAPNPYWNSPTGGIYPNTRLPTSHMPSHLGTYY
Outline: as §1

[5] = target: ELF1 (Homo sapiens, UniProt P32519 1-619); conditions: protein: recombinant; tags: N-terminal GST; dsDNA, one strand shown
Outline: as §1

[6] = target: T5, EHF (Homo sapiens, UniProt Q9NZC4 1-300); conditions: protein: recombinant; tags: N-terminal GST; dsDNA, one strand shown
T5 sequence: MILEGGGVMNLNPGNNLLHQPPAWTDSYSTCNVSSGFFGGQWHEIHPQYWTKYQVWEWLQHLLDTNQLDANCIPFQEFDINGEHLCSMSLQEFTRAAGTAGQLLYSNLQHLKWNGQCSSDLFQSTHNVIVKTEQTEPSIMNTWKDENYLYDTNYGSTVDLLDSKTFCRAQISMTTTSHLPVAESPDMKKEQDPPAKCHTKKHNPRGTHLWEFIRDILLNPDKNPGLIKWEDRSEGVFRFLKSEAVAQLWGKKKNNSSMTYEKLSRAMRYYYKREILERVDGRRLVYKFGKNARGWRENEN
Outline: as §1

[7] = target: SPI1 (Homo sapiens, UniProt P17947 1-270); conditions: protein: recombinant; tags: N-terminal GST; dsDNA, one strand shown
Outline: as §1

[8] = target: SPIB (Homo sapiens, UniProt Q01892 1-262); conditions: protein: recombinant; tags: N-terminal GST; dsDNA, one strand shown
Outline: as §1

[9] = target: T6, ELK3 (Homo sapiens, UniProt P41970 1-407); conditions: protein: recombinant; tags: N-terminal GST; dsDNA, one strand shown
T6 sequence: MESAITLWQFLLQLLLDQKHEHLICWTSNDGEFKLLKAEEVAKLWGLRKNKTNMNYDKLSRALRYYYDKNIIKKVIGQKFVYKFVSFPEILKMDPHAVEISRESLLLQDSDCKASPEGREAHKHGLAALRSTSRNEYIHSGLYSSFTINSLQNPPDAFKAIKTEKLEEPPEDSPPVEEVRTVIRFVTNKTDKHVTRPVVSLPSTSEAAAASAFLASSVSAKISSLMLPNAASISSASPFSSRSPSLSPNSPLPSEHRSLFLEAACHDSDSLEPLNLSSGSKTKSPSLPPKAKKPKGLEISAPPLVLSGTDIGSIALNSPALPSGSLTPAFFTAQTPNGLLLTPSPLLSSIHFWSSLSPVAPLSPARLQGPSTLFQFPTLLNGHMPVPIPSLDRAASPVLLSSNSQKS
Outline: as §1

[10] = target: T7, FEV (Homo sapiens, UniProt Q99581 1-238); conditions: protein: recombinant; tags: N-terminal GST; dsDNA, one strand shown
T7 sequence: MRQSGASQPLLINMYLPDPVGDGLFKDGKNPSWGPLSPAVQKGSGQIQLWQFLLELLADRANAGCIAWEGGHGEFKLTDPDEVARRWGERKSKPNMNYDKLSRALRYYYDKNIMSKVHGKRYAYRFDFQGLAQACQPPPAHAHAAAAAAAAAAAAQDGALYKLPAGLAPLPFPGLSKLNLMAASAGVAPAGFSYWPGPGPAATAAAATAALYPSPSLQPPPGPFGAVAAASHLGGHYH
Outline: as §1

[11] = target: ETV5 (Homo sapiens, UniProt P41161 1-510); conditions: protein: recombinant; tags: N-terminal GST; dsDNA, one strand shown
Outline: as §1

[12] = target: HSF1 (Homo sapiens, UniProt Q00613 1-529); conditions: protein: recombinant; tags: N-terminal GST; chain copies: 3; dsDNA, one strand shown
Outline: as §1

[13] = target: T8, SPIC (Homo sapiens, UniProt Q8N5J4 1-248); conditions: protein: recombinant; tags: N-terminal GST; dsDNA, one strand shown
T8 sequence: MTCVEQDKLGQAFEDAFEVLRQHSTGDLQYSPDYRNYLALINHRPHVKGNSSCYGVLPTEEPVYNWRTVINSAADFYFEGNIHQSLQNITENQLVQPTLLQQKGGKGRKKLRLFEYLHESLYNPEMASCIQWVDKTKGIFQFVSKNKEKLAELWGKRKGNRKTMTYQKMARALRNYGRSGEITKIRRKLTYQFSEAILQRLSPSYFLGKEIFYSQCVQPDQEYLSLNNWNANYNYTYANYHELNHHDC
Outline: as §1

[14] = target: ELF4 (Homo sapiens, UniProt Q99607 1-663); conditions: protein: recombinant; tags: N-terminal GST; dsDNA, one strand shown
Outline: as §1

[15] = target: T9, ETV2 (Homo sapiens, UniProt O00321 1-342); conditions: protein: recombinant; tags: N-terminal GST; dsDNA, one strand shown
T9 sequence: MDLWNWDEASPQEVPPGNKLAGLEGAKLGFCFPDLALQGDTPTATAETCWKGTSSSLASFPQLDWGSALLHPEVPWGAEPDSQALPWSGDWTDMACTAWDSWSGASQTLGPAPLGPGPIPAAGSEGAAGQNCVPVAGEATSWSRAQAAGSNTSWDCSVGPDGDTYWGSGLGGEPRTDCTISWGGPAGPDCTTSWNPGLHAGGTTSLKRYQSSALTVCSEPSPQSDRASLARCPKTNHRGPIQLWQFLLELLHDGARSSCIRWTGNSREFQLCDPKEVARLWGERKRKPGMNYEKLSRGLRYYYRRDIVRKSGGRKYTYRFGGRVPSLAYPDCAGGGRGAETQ
Outline: as §1

[16] = target: T10, ELF3 (Homo sapiens, UniProt P78545 1-371); conditions: protein: recombinant; tags: N-terminal GST; dsDNA, one strand shown
T10 sequence: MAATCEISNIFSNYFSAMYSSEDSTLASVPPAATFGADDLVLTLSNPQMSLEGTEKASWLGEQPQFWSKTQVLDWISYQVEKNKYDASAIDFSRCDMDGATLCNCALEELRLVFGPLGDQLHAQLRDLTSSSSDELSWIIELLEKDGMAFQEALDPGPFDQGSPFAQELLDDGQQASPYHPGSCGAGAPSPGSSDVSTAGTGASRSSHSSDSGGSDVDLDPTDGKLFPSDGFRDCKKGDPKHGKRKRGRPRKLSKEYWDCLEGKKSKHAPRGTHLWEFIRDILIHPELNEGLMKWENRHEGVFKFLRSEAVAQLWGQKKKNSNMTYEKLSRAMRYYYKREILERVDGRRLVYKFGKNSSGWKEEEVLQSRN
Outline: as §1

[17] = target: ETV1 (Homo sapiens, UniProt P50549 1-477); conditions: protein: recombinant; tags: N-terminal GST; dsDNA, one strand shown
Outline: as §1

[18] = target: T11, ELK4 (Homo sapiens, UniProt P28324-2 1-405); conditions: protein: recombinant; tags: N-terminal GST; dsDNA, one strand shown
T11 sequence: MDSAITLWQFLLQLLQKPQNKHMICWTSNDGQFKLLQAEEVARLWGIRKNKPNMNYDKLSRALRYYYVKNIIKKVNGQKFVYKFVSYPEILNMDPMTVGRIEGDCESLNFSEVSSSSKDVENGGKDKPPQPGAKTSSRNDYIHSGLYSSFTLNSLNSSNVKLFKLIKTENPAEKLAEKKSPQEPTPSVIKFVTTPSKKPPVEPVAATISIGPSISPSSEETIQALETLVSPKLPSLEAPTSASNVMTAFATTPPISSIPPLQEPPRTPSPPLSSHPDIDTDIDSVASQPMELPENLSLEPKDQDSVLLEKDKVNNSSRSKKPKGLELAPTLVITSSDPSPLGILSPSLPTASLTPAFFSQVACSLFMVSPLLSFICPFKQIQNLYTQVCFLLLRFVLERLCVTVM
Outline: as §1

[19] = target: CRX (Homo sapiens, UniProt O43186 1-299); conditions: protein: recombinant; tags: N-terminal GST; dsDNA, one strand shown
Outline: as §1

Chain of ETV1 (P50549 whole entry): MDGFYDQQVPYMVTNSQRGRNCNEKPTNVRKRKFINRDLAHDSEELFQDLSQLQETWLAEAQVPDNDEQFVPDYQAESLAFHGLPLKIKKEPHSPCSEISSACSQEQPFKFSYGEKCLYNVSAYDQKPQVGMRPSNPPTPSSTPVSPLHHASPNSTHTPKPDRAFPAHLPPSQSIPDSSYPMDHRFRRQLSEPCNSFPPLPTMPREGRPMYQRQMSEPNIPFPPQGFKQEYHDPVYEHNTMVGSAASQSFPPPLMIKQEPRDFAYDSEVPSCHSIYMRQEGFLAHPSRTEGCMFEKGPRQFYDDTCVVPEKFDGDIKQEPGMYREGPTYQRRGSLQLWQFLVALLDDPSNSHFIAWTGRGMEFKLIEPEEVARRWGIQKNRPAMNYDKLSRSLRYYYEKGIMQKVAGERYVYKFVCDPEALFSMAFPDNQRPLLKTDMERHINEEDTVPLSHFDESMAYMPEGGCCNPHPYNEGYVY
Chain of ETV5 (P41161 whole entry): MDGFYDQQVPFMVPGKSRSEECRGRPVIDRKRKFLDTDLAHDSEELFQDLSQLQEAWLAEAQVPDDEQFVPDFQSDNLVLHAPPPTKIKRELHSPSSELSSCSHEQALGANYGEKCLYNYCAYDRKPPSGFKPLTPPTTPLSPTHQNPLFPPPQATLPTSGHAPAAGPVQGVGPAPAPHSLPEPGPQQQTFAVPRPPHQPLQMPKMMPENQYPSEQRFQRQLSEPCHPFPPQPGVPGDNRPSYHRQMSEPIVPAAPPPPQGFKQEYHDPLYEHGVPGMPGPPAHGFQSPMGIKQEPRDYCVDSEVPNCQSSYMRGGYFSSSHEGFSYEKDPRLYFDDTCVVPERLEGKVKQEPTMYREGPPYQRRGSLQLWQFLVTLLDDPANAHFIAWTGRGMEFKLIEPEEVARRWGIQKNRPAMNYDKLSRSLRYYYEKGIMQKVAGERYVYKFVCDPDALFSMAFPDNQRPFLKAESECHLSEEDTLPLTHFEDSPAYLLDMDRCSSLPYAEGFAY
Chain of HSF1 (Q00613 whole entry): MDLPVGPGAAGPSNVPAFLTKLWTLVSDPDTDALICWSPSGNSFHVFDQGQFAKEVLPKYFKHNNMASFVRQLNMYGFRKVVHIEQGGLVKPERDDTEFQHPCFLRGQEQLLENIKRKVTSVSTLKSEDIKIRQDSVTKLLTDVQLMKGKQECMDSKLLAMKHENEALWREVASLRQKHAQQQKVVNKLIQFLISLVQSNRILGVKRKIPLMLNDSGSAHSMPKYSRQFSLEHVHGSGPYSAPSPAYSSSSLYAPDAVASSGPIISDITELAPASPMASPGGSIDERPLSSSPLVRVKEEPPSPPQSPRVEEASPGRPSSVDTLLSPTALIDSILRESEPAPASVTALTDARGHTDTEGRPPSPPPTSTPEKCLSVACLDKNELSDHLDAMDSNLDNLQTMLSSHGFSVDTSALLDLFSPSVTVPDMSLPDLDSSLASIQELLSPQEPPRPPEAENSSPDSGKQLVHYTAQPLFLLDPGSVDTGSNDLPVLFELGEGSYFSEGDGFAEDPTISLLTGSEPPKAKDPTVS
Chain of ELF1 (P32519 whole entry): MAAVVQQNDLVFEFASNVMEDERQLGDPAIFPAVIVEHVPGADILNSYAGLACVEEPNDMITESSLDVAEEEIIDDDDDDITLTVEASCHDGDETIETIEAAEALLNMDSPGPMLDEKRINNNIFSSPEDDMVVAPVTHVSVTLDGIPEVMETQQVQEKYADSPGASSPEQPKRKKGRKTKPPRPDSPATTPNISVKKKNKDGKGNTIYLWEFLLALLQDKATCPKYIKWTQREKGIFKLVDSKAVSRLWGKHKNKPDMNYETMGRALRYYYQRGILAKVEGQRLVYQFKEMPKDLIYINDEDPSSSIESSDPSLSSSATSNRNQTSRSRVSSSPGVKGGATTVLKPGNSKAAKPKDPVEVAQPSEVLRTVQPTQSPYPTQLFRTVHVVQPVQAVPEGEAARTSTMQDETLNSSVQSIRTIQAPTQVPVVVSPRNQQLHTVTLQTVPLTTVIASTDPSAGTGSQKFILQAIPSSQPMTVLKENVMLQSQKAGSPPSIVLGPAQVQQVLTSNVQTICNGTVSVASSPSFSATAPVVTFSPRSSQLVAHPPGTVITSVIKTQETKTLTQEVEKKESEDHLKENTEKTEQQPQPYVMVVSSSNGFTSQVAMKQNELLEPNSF
Chain of ELF4 (Q99607 whole entry): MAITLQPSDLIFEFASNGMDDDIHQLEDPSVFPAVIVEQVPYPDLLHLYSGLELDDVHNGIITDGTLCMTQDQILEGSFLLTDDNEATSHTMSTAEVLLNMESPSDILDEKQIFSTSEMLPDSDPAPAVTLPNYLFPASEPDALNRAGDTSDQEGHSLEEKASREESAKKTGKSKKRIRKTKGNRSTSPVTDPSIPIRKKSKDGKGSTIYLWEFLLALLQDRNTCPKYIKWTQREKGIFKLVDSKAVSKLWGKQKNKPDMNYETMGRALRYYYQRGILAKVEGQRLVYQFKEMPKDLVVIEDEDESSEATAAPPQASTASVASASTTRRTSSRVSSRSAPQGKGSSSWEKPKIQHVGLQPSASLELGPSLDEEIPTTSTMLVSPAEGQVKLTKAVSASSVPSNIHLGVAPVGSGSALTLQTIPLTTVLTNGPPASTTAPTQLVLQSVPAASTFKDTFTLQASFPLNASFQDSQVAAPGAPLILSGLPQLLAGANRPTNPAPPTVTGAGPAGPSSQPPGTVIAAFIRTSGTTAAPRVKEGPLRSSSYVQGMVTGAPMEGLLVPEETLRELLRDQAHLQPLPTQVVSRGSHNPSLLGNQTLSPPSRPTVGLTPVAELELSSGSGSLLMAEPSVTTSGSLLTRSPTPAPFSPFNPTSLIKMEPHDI
Chain of CRX (O43186 whole entry): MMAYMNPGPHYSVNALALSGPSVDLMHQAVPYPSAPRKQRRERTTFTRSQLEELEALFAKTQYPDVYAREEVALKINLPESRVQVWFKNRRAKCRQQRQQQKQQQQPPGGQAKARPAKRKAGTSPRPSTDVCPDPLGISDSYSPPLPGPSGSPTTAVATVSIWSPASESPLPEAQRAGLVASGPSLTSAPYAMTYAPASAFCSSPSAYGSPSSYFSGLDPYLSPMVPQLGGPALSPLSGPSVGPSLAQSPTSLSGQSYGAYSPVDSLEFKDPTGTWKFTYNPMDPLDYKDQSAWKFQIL
Chain of SPIB (Q01892 whole entry): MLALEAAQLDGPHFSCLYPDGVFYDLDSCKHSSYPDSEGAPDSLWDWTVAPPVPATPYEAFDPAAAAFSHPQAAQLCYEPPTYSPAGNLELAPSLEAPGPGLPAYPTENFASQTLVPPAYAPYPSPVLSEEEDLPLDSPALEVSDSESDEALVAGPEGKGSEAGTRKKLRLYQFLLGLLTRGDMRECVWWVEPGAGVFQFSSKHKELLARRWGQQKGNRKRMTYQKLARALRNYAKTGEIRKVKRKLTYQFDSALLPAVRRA

Row | Sequence | binding signal [1] | binding signal [2] | binding signal [3] | binding signal [4] | binding signal [5] | binding signal [6] | binding signal [7] | binding signal [8] | binding signal [9] | binding signal [10] | binding signal [11] | binding signal [12] | binding signal [13] | binding signal [14] | binding signal [15] | binding signal [16] | binding signal [17] | binding signal [18] | binding signal [19]
1 | AAACGA | 1.07 fold enrichment (6-mer frequency, TF over GST control) | 1.14 fold enrichment (6-mer frequency, TF over GST control) | 1.17 fold enrichment (6-mer frequency, TF over GST control) | 1.11 fold enrichment (6-mer frequency, TF over GST control) | 1.08 fold enrichment (6-mer frequency, TF over GST control) | 1.04 fold enrichment (6-mer frequency, TF over GST control) | 1.1 fold enrichment (6-mer frequency, TF over GST control) | 1 fold enrichment (6-mer frequency, TF over GST control) | 1.14 fold enrichment (6-mer frequency, TF over GST control) | 1.09 fold enrichment (6-mer frequency, TF over GST control) | 1.1 fold enrichment (6-mer frequency, TF over GST control) | 1.09 fold enrichment (6-mer frequency, TF over GST control) | 1.02 fold enrichment (6-mer frequency, TF over GST control) | 1.08 fold enrichment (6-mer frequency, TF over GST control) | 1.1 fold enrichment (6-mer frequency, TF over GST control) | 1.11 fold enrichment (6-mer frequency, TF over GST control) | 1.03 fold enrichment (6-mer frequency, TF over GST control) | – | –
2 | TCATAA | 1.03 fold enrichment (6-mer frequency, TF over GST control) | 1.05 fold enrichment (6-mer frequency, TF over GST control) | 1.03 fold enrichment (6-mer frequency, TF over GST control) | – | 1.02 fold enrichment (6-mer frequency, TF over GST control) | – | 1.06 fold enrichment (6-mer frequency, TF over GST control) | – | – | – | 1.06 fold enrichment (6-mer frequency, TF over GST control) | 1.14 fold enrichment (6-mer frequency, TF over GST control) | 1.12 fold enrichment (6-mer frequency, TF over GST control) | – | – | – | 1.07 fold enrichment (6-mer frequency, TF over GST control) | 1.09 fold enrichment (6-mer frequency, TF over GST control) | 1.38 fold enrichment (6-mer frequency, TF over GST control)

Reference: PMC7862700, “An all-to-all approach to the identification of sequence-specific readers for epigenetic DNA modifications on cytosine”
